Laboratory results from PubChem BioAssay.
Active and inactive are the calls of the source.

Assays:
[1] = E. coli DRC41 culture turbidity changes, primary screen, E. coli filamentation inducer project, strain DRC41, OD650, 48 h (AID 1152);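 also: E. coli MC1000 strain DRC41 lacking acrAB efflux pump and sulA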; conditions: E. coli DRC41 (acrAB sulA), higher = more signal, called active from +8 up or from −8 down
[2] = small-molecule binders of probe aLefty1, primary screen, biochemical, small-molecule microarray, 635/667 nm fluorescence (AID 1153); conditions: higher = more signal;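 also: score merges spot fluorescence with signal-to-noise ratio from the scanned slide images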
[3] = PSAC antagonists in infected red cells, primary screen, cell-based, P. falciparum Indochina, OD700, 1 h (AID 1154); conditions: P. falciparum Indochina infected RBC osmotic lysis, higher = more signal, called active from +8 up or from −8 down
[4] = PSAC antagonists in infected red cells, primary screen, cell-based, P. falciparum Indochina, OD700, 2 h (AID 1155);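 also: lysis reports solute entry through the parasite surface anion channel PSAC; channel blockers reduce lysis of infected cells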; conditions: P. falciparum Indochina infected erythrocytes, osmotic lysis OD700; higher = more signal, called active from +8 up or from −8 down
[5] = osmotic lysis modulators in infected erythrocytes, primary screen, PSAC antagonist project, cell-based, P. falciparum Indochina, OD700, 3 h (AID 1156); conditions: higher = more signal, called active from +8 up or from −8 down
[6] = PSAC antagonists in infected red cells, primary screen, cell-based, P. falciparum Indochina, OD700, 18 h (AID 1157); conditions: P. falciparum Indochina infected erythrocytes, osmotic lysis OD700, 18 h; higher = more signal, called active from +8 up or from −8 down
[7] = modulators of S6 phosphorylation in cells, primary screen, cell-based, A549, cytoblot, luminescence, serum-stimulated (AID 1158); conditions: A549 phospho-S6 cytoblot, 5 h, higher = more signal;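 also: serum-stimulated A549 lung adenocarcinoma cells; signal is phosphorylated S6 detected by cytoblot immunostaining with HRP secondary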
[8] = biological target: NADPH oxidase 2 (Homo sapiens) (UniProt P04839); test: NOX2-dependent H2O2 signal modulators, primary screen, NOX inhibitor project, cell-based, HEK293-NOX2, PMA-stimulated, Amplex Red fluorescence (AID 1159); conditions: 45 min, higher = more signal, called active from +8 up or from −8 down; also: test concentration not given here
[9] = biological target: NADPH oxidase 4 (Homo sapiens) (UniProt Q9NPH5); test: NOX4-dependent H2O2 signal modulators, primary screen, NOX inhibitor project, cell-based, HEK293-NOX4, tetracycline-induced, Amplex Red fluorescence (AID 1160); conditions: 45 min, higher = more signal, called active from +8 up or from −8 down
[10] = biological target: NADPH oxidase 5 (Homo sapiens) (UniProt Q96PH1); test: NOX5-dependent H2O2 signal modulators, primary screen, NOX inhibitor project, cell-based, HEK293-NOX5, Amplex Red fluorescence (AID 1161); conditions: HEK293-NOX5, ionomycin, 45 min, higher = more signal
Sequence of NADPH oxidase 5 (Homo sapiens) (Q96PH1 whole entry, looked up): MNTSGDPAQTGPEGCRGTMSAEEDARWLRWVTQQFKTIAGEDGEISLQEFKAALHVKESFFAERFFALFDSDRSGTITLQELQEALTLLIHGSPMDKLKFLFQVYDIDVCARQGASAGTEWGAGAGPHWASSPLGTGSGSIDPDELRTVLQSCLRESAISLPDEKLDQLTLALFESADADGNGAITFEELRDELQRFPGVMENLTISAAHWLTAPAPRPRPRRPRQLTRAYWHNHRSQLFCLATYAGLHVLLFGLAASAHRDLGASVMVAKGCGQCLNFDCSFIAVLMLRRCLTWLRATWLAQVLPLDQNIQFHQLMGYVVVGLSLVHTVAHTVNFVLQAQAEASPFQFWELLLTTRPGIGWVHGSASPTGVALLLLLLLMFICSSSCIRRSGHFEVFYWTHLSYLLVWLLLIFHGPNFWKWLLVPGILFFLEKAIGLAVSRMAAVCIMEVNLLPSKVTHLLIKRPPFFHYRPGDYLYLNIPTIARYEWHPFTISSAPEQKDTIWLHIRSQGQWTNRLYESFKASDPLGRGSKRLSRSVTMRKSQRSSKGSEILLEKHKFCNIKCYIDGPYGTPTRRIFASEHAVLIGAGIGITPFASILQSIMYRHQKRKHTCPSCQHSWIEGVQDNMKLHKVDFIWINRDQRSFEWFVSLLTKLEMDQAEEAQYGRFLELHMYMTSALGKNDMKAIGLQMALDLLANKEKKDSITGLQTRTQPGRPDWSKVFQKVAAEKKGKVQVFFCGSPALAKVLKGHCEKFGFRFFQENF

Sequence of NADPH oxidase 4 (Homo sapiens) (Q9NPH5 whole entry, looked up): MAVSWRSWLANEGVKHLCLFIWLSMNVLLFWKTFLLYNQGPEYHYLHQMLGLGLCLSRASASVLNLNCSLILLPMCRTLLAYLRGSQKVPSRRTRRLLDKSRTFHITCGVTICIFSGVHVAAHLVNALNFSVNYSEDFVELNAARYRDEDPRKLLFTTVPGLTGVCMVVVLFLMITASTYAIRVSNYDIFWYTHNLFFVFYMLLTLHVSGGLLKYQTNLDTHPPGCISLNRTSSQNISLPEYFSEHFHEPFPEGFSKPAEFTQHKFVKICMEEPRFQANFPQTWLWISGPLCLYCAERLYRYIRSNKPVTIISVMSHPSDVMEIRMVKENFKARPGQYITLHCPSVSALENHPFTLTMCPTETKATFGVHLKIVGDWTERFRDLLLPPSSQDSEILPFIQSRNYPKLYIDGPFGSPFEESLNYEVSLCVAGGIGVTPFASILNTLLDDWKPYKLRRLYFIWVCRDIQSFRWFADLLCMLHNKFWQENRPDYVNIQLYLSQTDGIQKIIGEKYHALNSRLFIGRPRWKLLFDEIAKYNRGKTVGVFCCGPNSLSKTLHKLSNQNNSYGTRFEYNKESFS
Sequence of NADPH oxidase 2 (Homo sapiens) (P04839 whole entry, looked up): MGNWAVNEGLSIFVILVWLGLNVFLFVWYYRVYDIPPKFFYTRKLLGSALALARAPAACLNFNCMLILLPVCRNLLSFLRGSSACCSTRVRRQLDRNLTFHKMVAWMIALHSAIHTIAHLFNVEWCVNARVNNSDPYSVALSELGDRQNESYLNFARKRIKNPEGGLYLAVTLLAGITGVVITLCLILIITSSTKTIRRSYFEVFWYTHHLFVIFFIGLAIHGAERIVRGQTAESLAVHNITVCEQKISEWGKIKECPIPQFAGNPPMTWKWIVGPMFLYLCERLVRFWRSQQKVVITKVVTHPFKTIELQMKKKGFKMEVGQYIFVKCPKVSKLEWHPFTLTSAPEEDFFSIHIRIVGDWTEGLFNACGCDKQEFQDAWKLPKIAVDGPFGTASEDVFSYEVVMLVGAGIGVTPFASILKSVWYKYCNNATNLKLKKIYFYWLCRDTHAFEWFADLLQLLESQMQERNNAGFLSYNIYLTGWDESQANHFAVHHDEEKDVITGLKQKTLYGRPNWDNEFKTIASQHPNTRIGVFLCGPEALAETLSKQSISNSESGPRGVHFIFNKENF

SMILES | z-score [1] | composite z-score [2] | z-score [3] | z-score [4] | z-score [5] | z-score [6] | z-score [7] | z-score [8] | z-score [9] | z-score [10]
CO[C@@H]1C=CCC(=O)N2CCC[C@H]2C(=O)OC[C@@H](C)C(=O)OC[C@H]1C | 1.12 (inactive) | 0.154 | 0.0026 (inactive) | 0.155 (inactive) | 0.335 (inactive) | 0.181 (inactive) | 0.467 | -0.805 (inactive) | 0.766 (inactive) | 0.147
C[C@H]1CC[C@H]2C(=O)OC(CO)CN2[C@@H]1c1ccc(Br)cc1 (stereo not given in full) | -0.565 (inactive) | -0.0918 | 0.382 (inactive) | 0.675 (inactive) | 0.647 (inactive) | 0.223 (inactive) | -0.42 | 0.923 (inactive) | -1.15 (inactive) | 0.324
CCCCC#C[C@@H]1C=C[C@H](Oc2cc(OC)c(OC)c(OC)c2)[C@@H](COC(=O)OCC)O1 | 0.525 (inactive) | -0.147 | 8.03 (active) | 0.673 (inactive) | -0.172 (inactive) | 0.0018 (inactive) | -0.153 | -1.82 (inactive) | 0.215 (inactive) | -2.66
CCN1C(=O)[C@H]2[C@H]3[C@H](O)[C@H](O)CC(=O)[C@@H]3CC[C@H]2C1=O | 0.0972 (inactive) | -0.149 | -0.0937 (inactive) | -0.0275 (inactive) | -0.403 (inactive) | -0.138 (inactive) | -0.108 | -1.19 (inactive) | 0.1 (inactive) | 0.0328
CCOC(=O)NN=C1C[C@@H](O)[C@@H](O)[C@@H]2[C@@H]3C(=O)N(c4cccc(Oc5ccccc5)c4)C(=O)[C@@H]3CC[C@H]12 | 0.0433 (inactive) | -0.0958 | 1.6 (inactive) | -1.04 (inactive) | 0.0278 (inactive) | -1.58 (inactive) | 0.742 | -0.515 (inactive) | 0.209 (inactive) | -1.33
COC(=O)CC=C[C@@H](C)[C@@H](C=NOC[C@H]1O[C@H](c2ccccc2)C=C[C@@H]1Oc1ccc(OC)cc1)NS(=O)(=O)c1ccc(C)cc1 | -0.272 (inactive) | -0.147 | 4.79 (inactive) | 1.56 (inactive) | 0.949 (inactive) | 0.857 (inactive) | 0.0859 | -0.273 (inactive) | 0.0179 (inactive) | -0.523
CC(=O)OC[C@H]1O[C@@H](ON=C(C)CCN2CCCc3nc(C)c(C)cc32)[C@H](OC(C)=O)[C@@H](OC(C)=O)[C@@H]1OC(C)=O | -1.13 (inactive) | -0.115 | -0.72 (inactive) | 0.0956 (inactive) | 1.01 (inactive) | -1.18 (inactive) | 0.649 | 0.502 (inactive) | -1.36 (inactive) | -1.09
CCOC(=O)[C@H](CC(C)C)NC(=O)CCC1CC(OC(=O)NCCc2ccc(F)cc2)CC2(CCCC(COC(=O)NCC3CCCCC3)O2)O1 (stereo not given in full) | -1.12 (inactive) | -0.169 | 2.04 (inactive) | 0.132 (inactive) | 0.107 (inactive) | -0.341 (inactive) | 0.673 | -0.202 (inactive) | 0.728 (inactive) | 0.123
COc1ccc(O[C@@H]2[C@H](O)CO[C@H]2C=Cc2ccccc2)cc1 | -0.164 (inactive) | -0.237 | 1.65 (inactive) | -0.518 (inactive) | -0.433 (inactive) | -0.323 (inactive) | 0.243 | 0.335 (inactive) | -0.426 (inactive) | -0.102
CCOC(=O)[C@H](Cc1ccccc1)NC(=O)CCC1CC(OC(=O)NCc2cccc3ccccc23)CC2(CCCC(COC(=O)NCC(c3ccccc3)c3ccccc3)O2)O1 (stereo not given in full) | -0.0812 (inactive) | -0.116 | 9.16 (active) | 1.24 (inactive) | -1.06 (inactive) | -0.343 (inactive) | 0.704 | 0.782 (inactive) | 0.674 (inactive) | 0.347
COC(=O)C=CCCc1coc(C=CCNC(=O)OC)n1 | -0.747 (inactive) | 0.632 | 1.78 (inactive) | 0.713 (inactive) | 1.13 (inactive) | 0.247 (inactive) | 0.41 | 0.575 (inactive) | 0.532 (inactive) | 0.21
COc1ccc(COC(=O)NN=C2C[C@@H](O)[C@@H](O)[C@@H]3[C@@H]4C(=O)N(C5CCCCC5)C(=O)[C@@H]4CC[C@H]23)cc1 | -1.01 (inactive) | -0.0611 | 9.99 (active) | 1.51 (inactive) | 0.103 (inactive) | 0.549 (inactive) | 0.173 | -0.248 (inactive) | 0.507 (inactive) | -0.712
COC(=O)[C@H](C)NC(=O)CCC1CC(OC(=O)NCc2ccc3c(c2)OCO3)CC2(CCCC(COC(=O)NCCc3ccccc3OC)O2)O1 (stereo not given in full) | -0.0563 (inactive) | -0.162 | 20.9 (active) | 5.56 (inactive) | -0.257 (inactive) | 0.566 (inactive) | 1.15 | 0.221 (inactive) | 0.301 (inactive) | 0.339
Cn1c(=O)n2n(c1=O)[C@H]1[C@H](O)[C@@H]3O[C@@H]3C(=O)[C@H]1CC2 | 0.498 (inactive) | -0.0984 | -0.259 (inactive) | -0.0607 (inactive) | -0.596 (inactive) | 0.18 (inactive) | -0.0231 | -1.2 (inactive) | 0.171 (inactive) | 0.888
C[C@@H]1NC(=O)[C@@H](C)COC(=O)[C@H](C)NC(=O)[C@@H](C)COC1=O | -2.21 (inactive) | -0.248 | 0.116 (inactive) | -0.334 (inactive) | -0.172 (inactive) | -1.15 (inactive) | 0.35 | -0.0632 (inactive) | -1.11 (inactive) | 0.136
CCOC(=O)[C@H](CC(C)C)NC(=O)CCC1CC(OC(=O)NCc2ccc3c(c2)OCO3)CC2(CCCC(COC(=O)NCC(c3ccccc3)c3ccccc3)O2)O1 (stereo not given in full) | 0.0056 (inactive) | -0.106 | 2.08 (inactive) | 0.316 (inactive) | -0.532 (inactive) | -0.071 (inactive) | -0.438 | -0.312 (inactive) | 1.03 (inactive) | 0.698
